The supplement of paper PMC6555819

Legend:
Assay in all cases: PBM binding z-score (relative to random genomic background probes); higher = stronger binding; sequences stand for … in GC…GCGATTGACAGCGTAGAATGAAGG
[1] = system: PPARg:RXRa DBDmut IVT, anti-RXR (DBD mutation: RXRa K156A/R161A, NR concentration 270 nM, RXRa partner concentration 90 nM)
Outline: (§1)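 On custom Agilent 4×180K arrays, double-stranded probes with 34-nt variable regions carried direct-repeat seeds, single-nucleotide variants, half-site ablations or random human genomic background. Ligand-free nuclear receptor dimers were applied for 1 h, and binding was read with antibodies against each partner (one per run). Binding z-scores come from regression-normalized fluorescence, with the random background probes as reference.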

[2] = system: PPARg:RXRa IVT, anti-PPARg (NR concentration 270 nM, RXRa partner concentration 90 nM)
Outline: as §1

[3] = system: PPARg DBDmut:RXRa IVT, anti-PPARg (DBD mutation: PPARg1 K132A/R137A, NR concentration 270 nM, RXRa partner concentration 90 nM)
Outline: as §1

[4] = system: PPARg DBDmut IVT, anti-PPARg (DBD mutation: PPARg1 K132A/R137A, NR concentration 270 nM)
Outline: as §1

[5] = system: PPARg homodimer (NR concentration 180 nM)
Outline: as §1

[6] = system: PXR:RXRa (NR concentration 270 nM, RXRa partner concentration 90 nM)
Outline: as §1

[7] = system: PXR homodimer (NR concentration 270 nM)
Outline: as §1

[8] = system: RARa:RXR (NR concentration 270 nM, RXRa partner concentration 90 nM)
Outline: as §1

[9] = system: RARa homodimer (NR concentration 270 nM)
Outline: as §1

[10] = system: RARb:RXRa (NR concentration 270 nM, RXRa partner concentration 90 nM)
Outline: as §1

[11] = system: RARb homodimer (NR concentration 270 nM)
Outline: as §1

[12] = system: RARg:RXRa (NR concentration 270 nM, RXRa partner concentration 90 nM)
Outline: as §1

[13] = system: RARg homodimer (NR concentration 270 nM)
Outline: as §1

[14] = system: RXRa DBDmut IVT, anti-RXR (DBD mutation: RXRa K156A/R161A, NR concentration 90 nM)
Outline: as §1

[15] = system: RXRa homodimer (NR concentration 180 nM)
Outline: as §1

[16] = system: THRa:RXRa (NR concentration 90 nM, RXRa partner concentration 90 nM)
Outline: as §1

[17] = system: THRa homodimer (NR concentration 90 nM)
Outline: as §1

[18] = system: VDR homodimer (NR concentration 270 nM)
Outline: as §1

Row | Sequence | PBM binding z-score [1] | PBM binding z-score [2] | PBM binding z-score [3] | PBM binding z-score [4] | PBM binding z-score [5] | PBM binding z-score [6] | PBM binding z-score [7] | PBM binding z-score [8] | PBM binding z-score [9] | PBM binding z-score [10] | PBM binding z-score [11] | PBM binding z-score [12] | PBM binding z-score [13] | PBM binding z-score [14] | PBM binding z-score [15] | PBM binding z-score [16] | PBM binding z-score [17] | PBM binding z-score [18]
1 | TCTGGGAGGACACGAAAGGTCAGAGCTCGACATC | 1.27 | 1.89 | 0.0227 | -0.425 | 2.76 | 4.23 | 0.802 | 4.77 | 1.17 | 4.34 | 4.8 | 4.88 | 5.82 | 0.799 | 4.23 | 3.73 | 1.59 | 1.27
2 | AGTCAAAGTTCATCTAGGTAACGTATGATATGCT | 0.872 | 3.88 | 1.48 | 1.76 | 2.9 | 5.12 | 7.63 | 3.93 | 1.68 | 4.95 | 3.98 | 5.57 | 6 | 4.68 | 4.58 | 3.23 | 0.203 | 5.23
3 | CCAGACAGGTGAAAGGTAGCTCAGTCTGGTACGC | 2.97 | 1.52 | -1.06 | -0.199 | 0.596 | -0.0966 | -0.482 | 0.905 | -0.063 | 0.738 | 0.293 | 0.352 | 0.242 | -0.0776 | 1.07 | 0.0213 | -0.421 | 0.118
4 | CAAACTAGGTCAAGAGGTAAAAGTCCGCTTCCCG | 8.5 | 8.39 | 6.02 | 5.32 | 3.74 | 1.92 | 0.28 | 3.43 | 0.988 | 4.19 | 3.32 | 4.71 | 4.74 | 1.44 | 3.45 | 2.99 | 1.2 | 0.657
5 | CCGACTGGGCCATAAGGTTACCATAAGCCAGCCC | 1.93 | 2.16 | -0.459 | -1.39 | 0.396 | 0.04 | -0.806 | 1.15 | -0.622 | 1.06 | 1.25 | 0.915 | 0.48 | -0.727 | 0.767 | 2 | 1.52 | -0.224
6 | CCTAATGGGCCATTCAGAGGTCATTGATCATATG | 2.5 | 2.39 | 0.168 | 0.266 | 2.02 | 4.59 | 1.84 | 4.39 | 0.847 | 3.27 | 4.03 | 4.62 | 2.88 | 1.45 | 4 | 3.16 | 1.19 | 3.03
7 | TCATATAGGTAATACAGGTGAAAGCCGGCATCTA | 3.7 | 3.6 | 1.75 | 1.32 | 1.14 | 0.985 | 0.433 | 1.36 | 0.756 | 0.757 | 0.482 | 0.795 | 0.815 | 1.69 | 1.55 | 1.14 | 0.273 | 0.67
8 | TCTTGTAGATCAAGCTGGTTAAGAAAGCCTGAGT | 1.49 | 0.0134 | 0.281 | 0.0135 | -0.627 | 0.0638 | 0.0966 | -0.059 | -0.593 | -0.304 | -0.589 | -0.384 | -0.528 | 0.614 | -0.39 | -0.367 | -0.87 | -0.547
9 | CCTTACGGGTCATTGACAGGTTATAGCATTTGGA | 2.34 | 2.72 | 0.642 | 0.325 | 2.77 | 3.94 | 0.591 | 4.67 | 0.122 | 3.64 | 3.04 | 5.75 | 3.8 | 2.9 | 5.07 | 2.91 | 0.494 | 1.67
10 | GCAGACAGGTGAAACGCAGGTAACTCAAGGTGGC | 1.07 | 0.401 | -0.233 | -0.299 | -0.279 | -0.0534 | -0.612 | 0.593 | -0.358 | 0.608 | 0.0427 | 0.907 | 0.318 | -0.708 | 0.523 | 1.76 | -0.397 | -0.202
11 | TCTTGTAGATCAATAGAGGTTAAAAAAGTGCGCT | 1.82 | 1.24 | 0.792 | 0.476 | 0.579 | 2.56 | 0.23 | 1.79 | 0.767 | 0.762 | 1.19 | 0.821 | 0.586 | 0.81 | 1.39 | 2.21 | -0.13 | 0.48
12 | TCTATTAGTTGATGGGCAACCGACGAGTCCGTTT | 2.03 | 0.211 | 0.778 | 1.05 | 0.547 | 0.231 | 0.849 | -0.171 | 0.633 | 0.125 | -0.181 | -0.125 | -0.0889 | 1.49 | 0.101 | -0.425 | 0.00181 | 0.831
13 | CGAACGAGGGCATGAGTTGAGAGCAAATGCCGAT | 3.19 | 2.16 | -0.212 | -0.733 | -0.198 | 0.363 | -0.12 | 0.437 | -0.617 | 2.05 | 0.724 | 1.46 | 1.56 | 1.8 | 1.02 | 1.25 | -0.339 | 1.26
14 | GTTTGTAGATCAAGGTTAAGAAAGACTAAGCTAA | 1.8 | 1.93 | 1.34 | 0.524 | 1.43 | 0.822 | 1.11 | 1.21 | 2.12 | 1.24 | 0.79 | 0.774 | 0.839 | 0.638 | 0.913 | 1.44 | 0.453 | 0.645
15 | CCTCGGAGGACAGAACGTCAGAGCTGTCCGCTTT | -0.575 | -0.846 | -2.12 | -1.43 | -1.05 | -1.12 | -0.765 | -1.04 | -0.587 | 0.103 | -0.587 | -0.462 | -0.0228 | -0.411 | -1.12 | -0.532 | -0.473 | -0.816
